# Reference: PubChem BioAssay AID743093 (The Scripps Research Institute Molecular Screening Center, 2013)
# In all, about 150,000 compounds went through this assay and about 100 (0.067%) were called active. Only a selection was taken, and actives are over-represented in it overall. A number with no mark means an inactive call.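 The calls were made as follows: active = inhibition above the mean plus 3 SD of compounds within the control limits, set per campaign (cut at about 38% in these data); inactive = the rest.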
# Assay: reduced ATP in mature Plasmodium gametocytes – ATP luminescence, HTS, primary screen (AID 743093);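 also: 0% = DMSO wells and 100% = medium only without gametocytes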
# Settings: P. falciparum stage V gametocytes, 24 h, at 10.9 µM, stronger effect = higher value
row,SMILES,inhibition
1,CCCn1c(=O)c(C(=O)Nc2cc(C)ccn2)c(O)c2ccccc21,-14.8%
2,OC(CNC1CCCC1)COc1ccc(F)cc1 (configuration not stated),-4.99%
3,CCN1C(=S)N[C@@H](CCc2ccccc2)[C@H](C(=O)OC)[C@H]1C,12.5%
4,C/C(=C/c1ccccc1)C(=O)N1CCN(c2ccccc2)CC1,5.72%
5,COc1cccc2oc(CCc3ccccc3)cc(=O)c12,-20%
6,CCCc1nc2oc3c(=O)[nH]cnc3c2c2c1COC(C)(C)C2,8.46%
7,O=C(O)c1ccccc1C(=O)Nc1nc(-c2ccccc2)cs1,3.62%
8,C/C(=N/NC(=O)CN1CCN(S(=O)(=O)c2ccc(Br)cc2)CC1)c1ccncc1,-12.4%
9,Cc1c(NC(=O)CSCc2ccccc2)cccc1C(=O)O,19%
10,COc1ccc(C(C#N)(CC(=O)O)c2cnccn2)cc1OC (configuration not stated),-25%
11,CCOC(=O)C1(Cc2ccccc2C)CCCN(S(C)(=O)=O)C1 (configuration not stated),-3.76%
12,COc1ccc(C)cc1NC(=O)CNCc1cccs1,7.68%
13,Cc1nc([N+](=O)[O-])cn1CC(=O)Nc1ccc(Cl)cc1,2.38%
14,Cc1noc(C)c1NC(=O)Nc1cccc2c1O[C@H](CN(C)S(=O)(=O)c1c(C)noc1C)[C@@H](C)CN([C@H](C)CO)C2=O,-15.7%
15,O=C(Cc1c(F)cccc1Cl)Nc1ncc([N+](=O)[O-])s1,39.5% (active)
16,CCc1nc(N2CCN(C(C)=O)CC2)c2c3c(sc2n1)CCCC3,-2.91%
17,COc1ccccc1-c1nnc(-c2ccc(F)cc2)o1,-17.9%
18,Oc1c(Br)cc(/C=N/NC(=S)NCC2CCCO2)cc1Br (configuration not stated),-1.52%
19,Cc1cc(N/N=C\c2ccc(Br)cc2)nc(-n2nc(C)cc2C)n1,-0.66%
20,CCOC(=O)c1sc(/N=C/C2=C(O)CC(C)(C)CC2=O)c(C(=O)OCC)c1C,22.4%
21,Cc1cc(-c2n[nH]c(=S)n2/N=C/c2ccco2)n[nH]1,9.38%
22,Cc1ccc(S(=O)(=O)Nc2nc(C)cc(-n3nc(C)cc3C)n2)cc1,10.5%
23,O=C1C=C(c2cccc(Cl)c2O)C[C@@H](c2ccc(F)cc2)C1,-16.5%

row,SMILES,inhibition
1,CCOC(=O)[C@H]1[C@H]2COc3ccccc3[C@@H]2N2C(=O)CN(Cc3ccccc3)C(=O)[C@@]12C,-1.62%
2,COc1ccccc1OCCCCCCN1CCN(C)CC1,14.7%
3,COc1cc2c(cc1OC)C(c1ccccc1Br)NC(=O)C2 (configuration not stated),1.27%
4,Cc1nnc(C)c2c(C)n(N)c(C)c12,-1.23%
5,N=c1n(CCc2ccccc2)c2ccccc2n1Cc1ccccc1F,59.9% (active)
6,O=C(Nc1nnc(CCN2CCCCC2)s1)c1cccc(Cl)c1,7.08%
7,O=C(c1ccco1)N1CCN(C(=O)C2c3ccccc3Oc3ccccc32)CC1,42.8% (active)
8,COc1ccc(CCN2C(=O)C(C)=C(C)C2=O)cc1OC,-7.13%
9,COc1ccccc1-n1cn[nH]c1=S,2.72%
10,Cc1cc(F)ccc1N1CCC(N2CCN(C)C(CCO)C2)CC1 (configuration not stated),-11.3%
11,Cc1cccc(NC(=O)CCN2CC(C)CC(C)C2)c1 (configuration not stated),-2.59%
12,CCC(C(=O)NCCC(C)C)N(Cc1ccccc1Cl)C(=O)c1snc(C(N)=O)c1N (configuration not stated),-26.1%
13,O=C(CN1CCN(c2ccc(F)cc2)CC1)Nc1ccccc1,-14.6%
14,N#C/C(=C\c1ccc(-c2cccc([N+](=O)[O-])c2)o1)C(=O)NCCN1CCOCC1,-28.5%
15,CCC(CO)Oc1cc(NC(=O)c2cccc(F)c2)c2ncn(C(C)C)c2c1 (configuration not stated),-8.65%
16,Cc1ccc(C(=O)NNC2=Nc3cc([N+](=O)[O-])ccc3OC2)cc1,5.16%
17,COc1ccc(OCC(O)CN(C)C(=O)C(C)Oc2ccccc2)cc1 (configuration not stated),-38.3%
18,Nc1nnnn1/N=C/c1cc([N+](=O)[O-])ccc1O,-1.33%
19,CC(C)c1cc(CN2CCOCC2)cc(C(C)C)c1O,-5.85%
20,CCc1ccc(NC(=O)N[C@H](C(=O)O)C(C)CC)cc1 (some centres not stated),-3.41%
21,Cc1ccc(C)c(SCc2nc3sc(C(=O)O)c(C)c3c(=O)[nH]2)c1,8.97%
22,Cc1cc(C)n(-c2nc(O)cc(=O)[nH]2)n1,9.58%
23,O=C(Cc1c(F)cccc1Cl)Nc1ccc(-n2cnnn2)cc1,4.22%

row,SMILES,inhibition
1,CCOCCn1[nH]c2ccccc2c1=O,-10.4%
2,COC(=O)c1ccc(COc2cc([N+](=O)[O-])cc3cccnc23)cc1,2.3%
3,O=[N+]([O-])c1ccccc1/C=C/CN1CCCC(CO)C1 (configuration not stated),-16.5%
4,CCCNC(=O)CSc1nc(Cc2ccccc2)nc2ccccc12,-0.29%
5,CSc1ccc(S(=O)(=O)N2CCC(C(=O)NCCc3ccccc3)CC2)cc1,-3.09%
6,CC(C)CCN1NC2(CCC(C)CC2)NC1=S (configuration not stated),0.86%
7,COc1ccc(-c2c(C#Cc3ccccc3)c3ccccc3n2C)cc1,-4.41%
8,COc1ccc(C(=O)NC2=NCCS2)c(OC)c1,-24.6%
9,O=C(c1ccco1)N1CCN(c2cccc(Cl)c2)CC1,4.74%
10,Cn1cc(CN2CCC(C(O)CCc3ccccc3)CC2)c(-c2ccccc2F)n1 (configuration not stated),9.2%
11,O=C(Cc1ccc(Br)cc1)NCCc1ccccc1,15.4%
12,CC1CN(c2nc(Nc3ccccc3)nc(N)c2[N+](=O)[O-])CC(C)O1 (configuration not stated),-1.38%
13,O=Cc1c(NCCCN2CCCC2=O)c2ccccc2[nH]c1=O,-5.27%
14,COc1ccccc1C(=O)Nn1cnnc1,-1.75%
15,O=C(CC(c1ccccc1)c1cc(Cl)ccc1O)NCCN1CCOCC1 (configuration not stated),-8.49%
16,CCOC(=O)CSc1nc(C)c(Oc2ccc(Cl)cc2Cl)c(=O)[nH]1,-4.17%
17,Cc1ccc2c(O)c(Cc3ccccc3)c(=O)[nH]c2n1,-11.8%
18,COc1cc(OC)cc(-c2c(C#Cc3ccsc3)c3cc(-c4ccc(SC)cc4)ccc3n2C)c1,3.56%
19,COc1ccccc1-c1oc2ccccc2c1C#CCCCCO,7.1%
20,O=S(=O)(c1cccc(C(F)(F)F)c1)N1CCN(c2cnccn2)CC1,-34.2%
21,Cc1cccc(NC(=O)C(C)SCc2ccccc2)c1 (configuration not stated),-2.36%
22,CC(C)(C)OC(=O)C[C@H]1C/C=C\C[C@@H](CC(=O)N[C@H](CO)Cc2ccccc2)C(=O)NC[C@@H](c2ccccc2)OC1=O,20.4%
23,CCOC(=O)c1c(C)[nH]c2c1-c1ccccc1C(=O)C2=O,50.2% (active)

row,SMILES,inhibition
1,CC(=O)NS(=O)(=O)c1ccc2c(c1)Cc1cc(S(=O)(=O)NC(C)=O)ccc1-2,-9.24%
2,COC(=O)C1(CCSC)NC(c2ccc(OC)cc2OC)C2C(=O)N(c3cccc(C(C)=O)c3)C(=O)C21 (configuration not stated),15.8%
3,O=C(C1CCC1)N1CCN(c2ccccc2)CC1,10.5%
4,CCC(C)CCN1CCN=C1N(C)C (configuration not stated),4.3%
5,N#CCSc1nc(-c2ccccc2)nc2ccc(F)cc12,-8.79%
6,FC(F)(F)c1ccc2c3n(nc2c1)CCN=C3c1ccc(Cl)cc1,6.57%
7,Cc1ccc(S(=O)(=O)N2CCN(C)CC2)cc1,-1.33%
8,COc1ccc(NC(=O)C2=NNC(=O)CC2)cc1S(=O)(=O)N1CCCCC1,3.13%
9,COc1cc2c(cc1OC)C(C(=O)Nc1cc(C)c(OC)c(C)c1)CC(=O)N2 (configuration not stated),5.54%
10,Cc1ccc(S(=O)(=O)NCCCn2ccnc2)cc1C(=O)NC(C)C,2.4%
11,CC(=O)c1ccc(NC(=O)C(C)N(C)CC(=O)Nc2ccccc2Cl)cc1 (configuration not stated),-5.51%
12,COc1cc(OC)cc(-c2sc3ccc(OC)cc3c2-c2ccc3cc[nH]c3c2)c1,5.06%
13,Clc1ccc(C[n+]2cc(-c3ccccc3)n3c2CCC3)cc1,1.51%
14,CCCn1c(C2CCCN2c2nc(-c3ccc(C)cc3)cs2)nc2cc(Cl)c(N3CCCCC3)cc21 (configuration not stated),10.4%
15,CCCCC(CC)CNCc1cccn1CCN1CCOCC1 (configuration not stated),-25.6%
16,CC(=O)Cn1cnc2c(cnn2-c2ccccc2)c1=O,2.17%
17,CNC1(c2nnnn2-c2c(C)cccc2C)CCOC(C)(C)C1 (configuration not stated),5.71%
18,CN(C)CCCNC(=S)N1CCC(c2nc3ccccc3[nH]2)CC1,-17.4%
19,CC(=O)c1ccc(N2Cc3ccccc3C2)cc1,9.41%
20,O=C1NC[C@@H](c2ccccc2)OC(=O)[C@H](Cc2ccc(F)cc2)CC/C=C/C[C@H]1CC(=O)N(CCO)Cc1ccccc1,4.53%
21,O=C1C(=O)N(CCCO)C(c2ccccc2)/C1=C(\O)c1ccc(Br)cc1 (configuration not stated),2.05%
22,CCC(=O)Nc1ccc(C(=O)NNC(=O)c2ccc(Cl)cc2)cc1,1.21%
23,CN(c1ccc(OCC(=O)NC2=NCCS2)cc1)S(=O)(=O)c1ccc(F)cc1,-8.94%
